Compound activity (PubChem BioAssay)
The full list was thinned out, with hits kept by preference.
TbPYK inhibitor = inhibitors of Trypanosoma brucei pyruvate kinase; TbPYK enzyme, Kinase-Glo Plus ATP luminescence, 45 min; Potency, µM (titrated, usually from 76.8 µM), for the others: top-dose activity, negative = inhibition, hits mostly inhibitors; Q57TT1; 0.12% of 410,000 active; note: potency is the fitted concentration of half-maximal effect; % is set by controls: 0 for no effect and ±100 for the full control effect; nearly all actives have a fitted effect of over 50% in size
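Quantitative HTS: titrated library compounds versus trypanosomal pyruvate kinase in TEA buffer (pH 7.2) containing KCl, MgCl2, BSA and Tween-20. Reactions were initiated with ADP, 130 uM final. Kinase-Glo Plus luminescence was read after 45 min at RT.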
RE007 growth inh = less growth of the S. pombe RE007 Vpr strain. 0.21% of 360,000 active. S. pombe RE007 Vpr strain, BacTiter-Glo ATP luminescence, 24 h. AID 651644. Potency, µM (titrated, usually from 92.2 µM), inactives show top-dose activity change, negative = less growth, hits mostly inhibitors; active = well fitted falling curve with a large enough effect; inconclusive = small, poorly fitted or top-dose-only effect; inactive = no such curve, though single readings can be large or run the other way; note: potency is the fitted concentration of half-maximal effect; % is set by controls: 0 for no effect and ±100 for the full control effect; nearly all actives have a fitted effect of over 50% in size
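Fission yeast RE007 carrying one integrated HIV-1 vpr copy, seeded at OD 0.01 in PMG+AL medium with 23 nL pinned compound. Grown 24 h at 30 degrees; viability read by BacTiter-Glo luminescence after 5 min.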
LmPK inhibitor = blocks Leishmania mexicana pyruvate kinase activity. Q27686. purified LmPK, Kinase-Glo ATP luminescence, 1 h. Potency, µM (top dose mostly 57.5 µM), for inactives: at the highest dose activity change, negative = inhibition, actives largely listed as inhibitors. 0.37% of 290,000 active; note: potency is the fitted concentration of half-maximal effect; % is set by controls: 0 for no effect and ±100 for the full control effect
Target sequence (Q27686 whole entry, looked up): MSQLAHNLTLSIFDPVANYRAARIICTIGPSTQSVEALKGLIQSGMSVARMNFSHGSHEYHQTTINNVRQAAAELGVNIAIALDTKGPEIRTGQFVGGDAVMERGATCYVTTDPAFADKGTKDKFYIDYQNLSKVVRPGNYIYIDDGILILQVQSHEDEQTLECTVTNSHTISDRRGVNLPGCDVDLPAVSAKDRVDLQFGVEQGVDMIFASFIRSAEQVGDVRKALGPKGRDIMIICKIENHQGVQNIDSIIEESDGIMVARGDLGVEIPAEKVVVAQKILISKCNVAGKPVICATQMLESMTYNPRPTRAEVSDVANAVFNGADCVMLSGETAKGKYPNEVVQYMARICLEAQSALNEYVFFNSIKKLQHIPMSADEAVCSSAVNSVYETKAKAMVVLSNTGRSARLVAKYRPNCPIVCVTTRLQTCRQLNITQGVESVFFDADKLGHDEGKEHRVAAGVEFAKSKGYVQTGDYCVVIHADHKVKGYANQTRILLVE
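0.1 nM LmPK, 0.5 mM PEP, 0.1 mM ADP; 50 mM imidazole pH 7.2, 7 mM MgCl2, 50 mM KCl; 1 h RT. Kinase-Glo luminescence readout, normalized to no-enzyme (full inhibition) and uninhibited wells.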
Giardia FBPA inh = blocks Giardia fructose-bisphosphate aldolase activity. A8B2U2. purified Giardia FBPA. Potency, µM (highest dose often 59.6 µM), for the others: at the highest dose activity, negative = inhibition, usual class: inhibitors. 0.71% of 290,000 active. AID 2451; note: potency is the fitted concentration of half-maximal effect; % is set by controls: 0 for no effect and ±100 for the full control effect; nearly all actives have a fitted effect of over 55% in size
Target sequence (A8B2U2 whole entry, looked up): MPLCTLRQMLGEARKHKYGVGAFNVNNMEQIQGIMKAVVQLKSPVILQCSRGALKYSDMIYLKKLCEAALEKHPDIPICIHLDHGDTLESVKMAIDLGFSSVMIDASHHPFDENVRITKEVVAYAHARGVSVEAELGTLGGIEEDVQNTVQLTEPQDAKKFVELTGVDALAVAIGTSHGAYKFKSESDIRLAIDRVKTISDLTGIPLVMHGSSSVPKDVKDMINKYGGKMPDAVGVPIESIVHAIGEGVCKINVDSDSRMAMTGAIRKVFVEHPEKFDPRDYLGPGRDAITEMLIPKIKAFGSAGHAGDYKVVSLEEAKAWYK
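Giardia FBPA (40 nM reagent) was preincubated 10 min at RT with compound (up to 57.5 uM final), then substrate plus GAPDH/TPI/NAD/arsenate coupling system with diaphorase/resazurin was added; resorufin fluorescence (525/598 nm) was read after 20 min.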
Shiga inhibitor = blocks Shiga toxin action in Vero cells | Vero cells, Shiga toxin protein synthesis inhibition reporter | 9.2% of 290,000 active | inhibition, % at 38.7 µM; in the data active = inhibition mostly above about 28%, no sharp cut-off; inactive = mostly below about 43%; note: 0% is about no effect
Cycloheximide cs = affects cycloheximide protein synthesis inhibition readout, counter-screen; cell reporter, cycloheximide protein synthesis inhibition counterscreen; AID 2314; max response, %; 12% of 300,000 active; in the data active = max response mostly above about 13%, no sharp cut-off; inactive = mostly below about 14%; note: read at 38.3 µM for the half of the compounds with a filed dose; 0% is about no effect
* = called active by the depositor; u = inconclusive; x = not tested or not shown; [ ] = another dose, or the depositor's remark. Unless noted, calls come from the whole dose curve; as a rule, active = well fitted curve in the direction sought with a large enough effect; inconclusive = small, poorly fitted or top-dose-only effect, or another doubt; inactive = no such curve, though single readings can be large; an effect the other way counts as inactive or inconclusive.

SMILES | TbPYK inhibitor | RE007 growth inh | LmPK inhibitor | Giardia FBPA inh | Shiga inhibitor | Cycloheximide cs
COCc1cc(C)nc(OCC(=O)N/N=C/c2ccc(-c3cc([N+](=O)[O-])ccc3C)o2)c1C#N | 1.8% | 4.5% | 3.9% | 0.2% | -10.9 | -2.2
CC1CCN(C(=S)NCCc2ccccc2)CC1 | -4.2% | 7.7% | 4.5% | -0.9% | 82.0* | 30.3*
CC(C)(C)c1ccc(C(=O)Nc2ccc(-c3nc4cc(Cl)ccc4o3)cc2)cc1 | -9.5% | x | x | x | x | x
O=C(Nc1nc(-c2ccccc2)ns1)c1ccc(Cl)cc1 | 0.2% | x | x | x | x | x
Brc1ccc(Nc2nc(-c3cccnc3)cs2)cc1 | 0.8% | 3.2% | -3.5% | -7.8% | 121.1* | 53.9*
COc1ccc(CCNC(=O)CS(=O)(=O)Cc2nc(-c3cccc(Cl)c3)oc2C)cc1OC | 0.1% | x | x | x | x | x
Cc1ccc(NC(=O)CCS(=O)(=O)c2ccc(Br)s2)c(Br)c1 | -0.3% | x | x | x | x | x
O=C(NCCCCc1ccccc1)Nc1cccc(F)c1 | 1.7% | -22.3% | -0.7% | 2.8% | 47.7* | 46.7*
Cc1ccc(-c2noc(-c3ccccc3NC(=O)C3CC(=O)N(c4ccccc4C)C3)n2)cc1 (configuration not stated) | 2.2% | x | x | x | x | x
CC1=CC(=O)C2=C(C)C[C@H](OC(=O)Cc3ccccc3)C3[C@H](OC(=O)[C@H]3C)C12 (some centres not stated) | x | x | x | 1.1% | x | x
O=C(NC(=O)c1ccccc1)NC1(C(F)(F)F)OCCO1 | x | x | -3.0% | 0.8% | 84.3* | 48.1*
Cc1cc[n+](-c2[nH]c(=O)sc2/C=N/N=C(\[O-])c2ccccc2)cc1C | 0.9% | -11.7% | 0.6% | -9.8% | 73.8* | 38.9*
O=C(O)C1Cc2c([nH]c3ccccc23)C(c2coc3ccccc3c2=O)N1 (configuration not stated) | x | x | x | -7.4% | x | x
N/C(=N\OC(=O)c1cccc(Br)c1)c1ccc([N+](=O)[O-])cc1 | -5.9% | 7.9% | -0.8% | 15.2% | 11.1 | -2.7
COc1ccc(NC(=O)COC(=O)C2=COCCO2)cc1OC | 1.6% | -14.0% | -0.2% | 2.6% | -3.7 | 7.9
CC(=O)Nc1ccc(/C=C(\C#N)C(=O)NC2CCCCC2C)cc1 (configuration not stated) | 1.6% | 5.4% | 9.4% | 3.2% | -10.4 | 6.0
c1coc(-c2ccnc(-n3cccc3)n2)c1 | 2.8% | -4.2% | 0.1% | 5.0% | 19.4 | 45.8*
Cc1ccc(CC(Cc2nc3ccccc3[nH]2)c2nc3ccccc3[nH]2)cc1 (configuration not stated) | x | x | x | 13.1% | x | x
COC(=O)C1=C(C)Nc2ccc(C)cc2S1 | -13.6% | -16.3% | 1.6% | u | 46.8 | 24.5*
CC[C@H](C)C(=O)O[C@H]1C[C@H](O)C=C2C=C[C@H](C)[C@H](CC[C@@H](O)C[C@@H](O)CC(=O)O)[C@H]21 | x | x | x | 2.3% | x | x
O=C(Nc1ccc2c(c1)OCO2)Nc1ccc(Cl)cc1Cl | x | -8.5%[3.69 µM] | 2.0% | 3.5% | 63.6* | 28.1*
COC(=O)Cc1c(C)c2ccc(OCc3nn[nH]n3)c(C)c2oc1=O | 2.3% | 3.5% | 5.5% | -0.9% | 26.8 | 3.4
Cc1nn(-c2ccccc2)c(Cl)c1/C=N/NC(=O)c1ccc(NS(=O)(=O)c2cccs2)cc1 | x | x | -3.3% | 4.5% | 32.2 | 20.0*
Nc1ccc(/C=C/C(=O)c2cccs2)cc1 | -3.2% | u | u | -1.7% | 68.5* | 39.5*
Cc1ccc(-c2nsc3c(N4CCN(C(=O)c5ccco5)CC4)ncnc23)cc1 | x | x | -3.5% | -1.3% | 71.2* | 29.6*
SMILES | TbPYK inhibitor | RE007 growth inh | LmPK inhibitor | Giardia FBPA inh | Shiga inhibitor | Cycloheximide cs
Cn1/c(=N/N=C/c2ccc(Cl)c([N+](=O)[O-])c2)sc2ccccc21 | -2.4% | 3.0% | 3.4% | 2.7% | -5.2 | 8.6
CCS(=O)(=O)c1ccc(C=NNc2nc3ccccc3o2)cc1 | -3.8% | -13.9% | x | x | x | x
COc1ccccc1-n1cnc2cc(C(=O)N3CCOCC3)ccc21 | 0.1% | 2.7% | 1.2% | x | 40.7* | 25.2*
CSc1ncnc2c1ncn2C1OC(CO)C(O)C1O (configuration not stated) | x | x | x | 4.6% | x | x
CCOc1ccc(C(=O)/C=C/c2ccccc2C(F)(F)F)cc1 | -0.6% | 19.8% | -3.8% | 6.2% | 21.9 | 21.4*
O=C(COc1ccc2ccccc2c1)Nc1nc2ccccc2[nH]1 | -6.7% | 5.8% | -10.5% | -6.2% | 29.1 | -1.5
CC(C)=CC(=O)OCc1cc([N+](=O)[O-])cc2c1OCOC2 | 0.2% | 6.3% | -0.8% | 3.5% | 87.7* | 64.7*
CC(NCc1ccc2c(c1)OCO2)C(=O)N1CCc2ccccc21 (configuration not stated) | 3.2% | 8.3% | 0.2% | 3.2% | -4.7 | -2.6
Cc1occc1C(=O)NCCc1ccc(Cl)cc1 | -2.3% | -11.1% | -4.5% | -0.5% | 5.5 | 15.5
CC(=O)c1c(C)[nH]c(C(=O)Nc2nccs2)c1C | 8.4% | 2.4% | 1.1% | -8.6% | 93.3* | 40.4*
COc1ccc(CNC(=O)C2CCCN(C(=O)N3CCOc4ccccc43)C2)cc1 (configuration not stated) | -0.5% | x | x | x | x | x
O=C(c1cnccn1)N1CCC[C@@]2(CCN(Cc3ccccc3)C2)C1 | -5.5% | x | x | -5.2% | x | x
Cc1ccc(N2C(=O)NC(=O)/C(=C/C=C/c3ccco3)C2=O)cc1 | -24.5% | -5.9% | 0.2% | -7.0% | 25.8* | 24.0*
CCOC(=O)C(=O)Cc1nc2ccccc2s1 | -4.9% | -20.7% | 3.4% | u | 28.8 | 11.8*
O=C(/C=C/c1ccc(I)cc1)c1ccc(B(O)O)cc1 | x | x | x | 1.3% | 15.7* | 28.7*
CCc1ccc(S(=O)(=O)c2nnn3c2nc(NC2CCCC2)c2sccc23)cc1 | -1.1% | x | x | x | x | x
COc1ccc(NC(=O)N2CCc3ccccc32)cc1 | u | u | 12.6µM* | -25.6% | 38.4 | 28.6*
Cc1cccc(NC(=S)NC(C)CCc2ccccc2)c1 (configuration not stated) | 0.2% | 5.3% | 1.7% | 2.3% | 0.0 | -2.1
O=C(/C=C/Nc1ccccc1F)c1ccc(Br)cc1 | -1.4% | 8.5% | u | 3.9% | 87.3* | 60.8*
Cc1ccc2onc(CC(=O)N3CCN(c4ccc(F)cc4)CC3)c2c1 | -3.3% | x | x | x | x | x
CCOC(=O)c1ccc(NS(=O)(=O)c2cc(-c3onc(C)c3C)ccc2C)cc1 | 3.7% | x | x | x | x | x
Fc1cccc(/C=N/Nc2ccccn2)c1 | 6.2% | -14.7% | -17.1% | -4.5% | 81.1* | 55.8*
